The full list was thinned out, with hits kept by preference.
CD40 NFkB inh = CD40 pathway inhibition in BL2 cells; 83,000 compounds, 0.94% hits; AID 1053188; BL2 NF-kB luciferase reporter, CD40L-induced, 4 h; inhibition, % at 10 µM;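 active means mean inhibition of at least 50% with a set share of replicates also reaching that level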;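 further: 0% = neutral control wells and 100% = IKK inhibitor VII at 50 µM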
The depositor's hits bear a star; i = inactive; ! = repeats disagree; [ ] = remark or other dose.

SMILES | CD40 NFkB inh
O=C(Nc1ccccc1N1CCCCC1)c1ccc(-c2ccc(Cl)cc2)o1 | -2
CC(C)CCC(CCNCc1ccccn1)c1ccc2c(c1)OCO2 (stereo not given) | 15
COc1ccccc1CN1C[C@@H]2N[C@H](C1)C2c1ccc(/C=C/c2ccccc2)cc1 (stereo not given in full) | 33
C[C@H]1CN(C)C(=O)Cc2cc(NS(C)(=O)=O)ccc2O[C@@H]1CN(C)S(C)(=O)=O | -4
N#C[C@H]1[C@H](c2ccc(C#Cc3cccc(F)c3)cc2)[C@@H](CO)N1C(=O)C1CC1 | 37
N#C[C@H]1[C@H](c2ccc(C#Cc3ccccc3F)cc2)[C@@H](CO)N1C(=O)C1CCCC1 | 56*
COc1cc(OC)c(OC)cc1/C=C/c1ccnc2ccccc12 | -1
C[C@H]1CC=CC[C@H](c2ccccc2)NC(=O)[C@H](C)N(C)C(=O)c2ccccc2O1 (mixture of isomers) | 3[25 µM]
CCCNC(=O)N1[C@H](C#N)[C@@H](c2ccc(-c3ccc(C(=O)N(C)C)cc3)cc2)[C@@H]1CO | -26[25 µM]
C[C@@H]1CN([C@@H](C)CO)C(=O)Cc2cc(NS(=O)(=O)c3ccc(Cl)cc3)ccc2O[C@H]1CN(C)Cc1ccc(Cl)c(Cl)c1 | 65*
O=C(Nc1ccc2c(c1)OCCO2)c1cc2ccccc2o1 | 33
CCCNC(=O)N1[C@H](C#N)[C@@H](c2ccc(-c3ccccc3F)cc2)[C@H]1CO | 9[25 µM]
CNC(=O)C1OC(n2cnc3c(NCc4cccc(I)c4)ncnc32)C(O)C1O (stereo not given) | -5[25 µM]
COc1ccc2[nH]c(=O)c(CN(C(=O)c3cccnc3)c3ccccc3)cc2c1 | -7
Nc1c(C(=O)N2CCOCC2)sc2nc3c(cc12)CCCC3 | 69*
C[C@H]1COCc2cnnn2CC[C@@H](Cc2ccccc2)C(=O)N1 | -6[25 µM]
CC(=O)Nc1cccc2c1O[C@H](CN(C)C(C)=O)[C@@H](C)CN(C)C2=O | 6
O=C(Nc1ccc(Cl)cc1)N1C[C@@H]2[C@H](c3ccccc31)[C@H](CO)N2CC1CCCCC1 | 1[25 µM]
CC(=O)N(C)C[C@H]1Oc2ccccc2C(=O)N(C)C[C@H]1C | -2
C[C@@H]1CN([C@@H](C)CO)C(=O)c2c(c3ccccc3n2C)-c2ccccc2CO[C@@H]1CN(C)Cc1ccccc1 | 39
COc1ccc(-c2ccc3c(c2)[C@H]2[C@H](CCN2C(=O)C2CC2)[C@H](CO)N3C)cc1 | -5
CC(C)NC(=O)N1[C@H](CO)[C@H](c2ccc(C#CC3CCCCC3)cc2)[C@@H]1C#N | 12
C[C@H](C(=O)N(C)C[C@@H]1OCc2ccccc2-c2c(n(C)c3ccccc23)C(=O)N([C@H](C)CO)C[C@@H]1C)c1ccccc1 | -11
c1ccc2c(c1)Sc1ccccc1-n1cnnc1-2 | 1
O=C(C[C@H]1CC[C@H]2[C@@H](COC[C@H](O)CN2Cc2cc(F)ccc2F)O1)NCc1ccc(Oc2ccccc2)cc1 | 35[25 µM]
SMILES | CD40 NFkB inh
COc1cc(/C=N/n2cnnc2)ccc1OC(=O)c1ccncc1 | 65*
COc1ccc(C(=O)NCCN(C)C)c2nc3ccccc3cc12 | i
NS(=O)(=O)c1ccc(Sc2nc3ccccc3s2)c([N+](=O)[O-])c1 | 81*
CC(=NNC(=S)N1CCN(c2ccccn2)CC1)c1nccs1 | 78*
C[C@H]1CN([C@@H](C)CO)C(=O)Cc2cc(NC(=O)Cc3cn(C)c4ccccc34)ccc2O[C@H]1CN(C)Cc1ccc(C(F)(F)F)cc1 | 76*[25 µM]
COc1ccc(S(=O)(=O)N(C)C[C@H]2Oc3ccc(NC(=O)CCN4CCOCC4)cc3CC(=O)N([C@@H](C)CO)C[C@@H]2C)cc1 | -7[25 µM]
Cc1ccnc(NC(=O)c2cc3ccccc3o2)c1 | 88*
CC(C)NC(=O)Nc1ccc2c(c1)CC(=O)N(C)C[C@H](C)[C@@H](CN(C)C)O2 | 3
CO[C@H]1CN(C)C(=O)c2cc(NC(=O)C3CCCC3)ccc2OC[C@@H](C)N(C)C[C@H]1C | 2
O=C(C[C@@H]1C[C@H]2c3cc(NC(=O)C4CCOCC4)ccc3O[C@H]2[C@H](CO)O1)NCc1ccc(Oc2ccccc2)cc1 | 6[25 µM]
O=C(NCC(F)(F)F)[C@@H]1[C@@H](CO)[C@@H]2Cn3c(ccc(-c4ccncc4)c3=O)[C@@H]2N1Cc1ccncc1 | 3[25 µM]
C[C@@H]1CN(C)C(=O)c2cc(N(C)C)ccc2O[C@H]1CN(C)C | 7
CO[C@H]1CN(C)C(=O)c2ccc(NC(=O)C3CCOCC3)cc2OC[C@@H](C)N(CC2CC2)C[C@H]1C | -4
C[C@@H]1CN(C)C(=O)c2cccc(N(C)C)c2O[C@@H]1CN(C)S(C)(=O)=O | -7
Cc1ccccc1OCC(=O)Nc1cccc(C(=O)O)c1 | 91*
O=C(CCN1C(=O)c2ccccc2S1(=O)=O)Nc1ccc2c(c1)OCCO2 | -19
OC(c1cc(-c2cccc(Cl)c2)nc2ccccc12)C1CCCCN1 (stereo not given) | 65*
COc1ccc(C#Cc2ccc3c(c2)[C@@H]2[C@@H](CCN2C(=O)C2CC2)[C@@H](CO)N3)cc1 | -24
COc1ccccc1C(=O)Nc1ccc2c(c1)C(=O)N(C)[C@H]1CC[C@H](CC(=O)Nc3cc(F)ccc3F)O[C@@H]1CO2 | 30[25 µM]
O=C(C[C@@H]1C[C@H]2c3cc(NS(=O)(=O)c4ccc(F)cc4)ccc3O[C@H]2[C@H](CO)O1)N1CCc2ccccc2C1 | 22[25 µM]
FC(F)(F)CN1CC2C(c3ccc(Br)cc3)C(C1)N2CC(F)(F)F (stereo not given) | -4
COc1cccc(C#Cc2ccc([C@H]3[C@@H](CO)N(C(=O)C4CCCC4)[C@H]3C#N)cc2)c1 | -2
COc1ccc(S(=O)(=O)N(C)C[C@H]2Oc3ccc(NC(=O)Nc4ccc(C(F)(F)F)cc4)cc3C(=O)N([C@H](C)CO)C[C@H]2C)cc1 | 66*[25 µM]
COc1ccc(CNC(=O)N(C)C[C@H]2OCc3ccccc3-c3ccccc3C(=O)N([C@@H](C)CO)C[C@@H]2C)cc1 | -10[25 µM]
COc1cccc(NC(=O)N2CC[C@@H]3[C@@H](CO)N(C)c4ccc(-c5ccccc5)cc4[C@@H]32)c1 | 0
SMILES | CD40 NFkB inh
Cc1cc(=O)n(CC(=O)O)c2ccccc12 | 3
O=S(=O)(c1cccc(-c2cn3ccccc3n2)c1)N1CCCCC1 | 7
N#C/C(=C\c1ccc(O)c(O)c1)C(=O)NCCCc1ccccc1 | 1
Cc1onc(-c2ccccc2)c1C(=O)OCC(=O)c1ccc[nH]1 | -6
CN(C)C(=O)c1ccc(-c2ccc([C@H]3[C@@H](C#N)N(C(=O)Cc4ccccn4)[C@H]3CO)cc2)cc1 | -1[25 µM]
CC(=O)N1[C@@H]2c3cccc(=O)n3C[C@H]1[C@H](CO)[C@H]2C(=O)NC1CCCC1 | -1[25 µM]
COc1ccc(OC)c2sc(N(CCCN(C)C)C(=O)CCS(=O)(=O)c3ccccc3)nc12 | 81*
CNC[C@@H]1Oc2ccc(NC(C)=O)cc2C(=O)N(C)C[C@H]1C | -2
COc1ccc(S(=O)(=O)N(C)C[C@H]2OCCCC[C@@H](C)Oc3ccc(NC(=O)Nc4ccc(F)cc4)cc3C(=O)N([C@H](C)CO)C[C@@H]2C)cc1 | 1
N#C[C@H]1[C@H](c2ccccc2C2=CCCCC2)[C@@H](CO)N1C(=O)c1cccc(F)c1 | 12[25 µM]
CCCN1C[C@@H](C)[C@H](OC)CN(C)C(=O)c2cc(NC(=O)NC3CCCC3)ccc2OC[C@@H]1C | -6
CN1c2ccc(-c3ccc(F)cc3)cc2[C@H]2[C@H](CCN2C(=O)c2ccc(F)cc2)[C@@H]1CO | -1

High-throughput results as filed in PubChem.
